According to PubChem BioAssay:
Values without a mark were called inactive. Active and inactive are the calls of the source. Cut-off read from the data, not from the text of the source, unless noted: active = inhibition above about 30%; inactive = the rest.

Columns and labels:
[1] = molecular target: Nuclear receptor coactivator 3 (Homo sapiens) (UniProt Q9Y6Q9); assay: NCOA3 GAL4-fusion reporter inhibition – cell-based, luminescence, quadruplicate, confirmation (AID 588792;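 active = mean inhibition over 43.08%, the solvent-only control mean plus 3 SD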;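 note: 0% = DMSO treated cells and 100% = gossypol at 36 µM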); details: HEK293 GAL4-SRC3 luciferase reporter, at 3.6 µM, stronger effect = higher value
Chain of Nuclear receptor coactivator 3 (Homo sapiens) (Q9Y6Q9 whole entry, looked up, the tested form may be a part): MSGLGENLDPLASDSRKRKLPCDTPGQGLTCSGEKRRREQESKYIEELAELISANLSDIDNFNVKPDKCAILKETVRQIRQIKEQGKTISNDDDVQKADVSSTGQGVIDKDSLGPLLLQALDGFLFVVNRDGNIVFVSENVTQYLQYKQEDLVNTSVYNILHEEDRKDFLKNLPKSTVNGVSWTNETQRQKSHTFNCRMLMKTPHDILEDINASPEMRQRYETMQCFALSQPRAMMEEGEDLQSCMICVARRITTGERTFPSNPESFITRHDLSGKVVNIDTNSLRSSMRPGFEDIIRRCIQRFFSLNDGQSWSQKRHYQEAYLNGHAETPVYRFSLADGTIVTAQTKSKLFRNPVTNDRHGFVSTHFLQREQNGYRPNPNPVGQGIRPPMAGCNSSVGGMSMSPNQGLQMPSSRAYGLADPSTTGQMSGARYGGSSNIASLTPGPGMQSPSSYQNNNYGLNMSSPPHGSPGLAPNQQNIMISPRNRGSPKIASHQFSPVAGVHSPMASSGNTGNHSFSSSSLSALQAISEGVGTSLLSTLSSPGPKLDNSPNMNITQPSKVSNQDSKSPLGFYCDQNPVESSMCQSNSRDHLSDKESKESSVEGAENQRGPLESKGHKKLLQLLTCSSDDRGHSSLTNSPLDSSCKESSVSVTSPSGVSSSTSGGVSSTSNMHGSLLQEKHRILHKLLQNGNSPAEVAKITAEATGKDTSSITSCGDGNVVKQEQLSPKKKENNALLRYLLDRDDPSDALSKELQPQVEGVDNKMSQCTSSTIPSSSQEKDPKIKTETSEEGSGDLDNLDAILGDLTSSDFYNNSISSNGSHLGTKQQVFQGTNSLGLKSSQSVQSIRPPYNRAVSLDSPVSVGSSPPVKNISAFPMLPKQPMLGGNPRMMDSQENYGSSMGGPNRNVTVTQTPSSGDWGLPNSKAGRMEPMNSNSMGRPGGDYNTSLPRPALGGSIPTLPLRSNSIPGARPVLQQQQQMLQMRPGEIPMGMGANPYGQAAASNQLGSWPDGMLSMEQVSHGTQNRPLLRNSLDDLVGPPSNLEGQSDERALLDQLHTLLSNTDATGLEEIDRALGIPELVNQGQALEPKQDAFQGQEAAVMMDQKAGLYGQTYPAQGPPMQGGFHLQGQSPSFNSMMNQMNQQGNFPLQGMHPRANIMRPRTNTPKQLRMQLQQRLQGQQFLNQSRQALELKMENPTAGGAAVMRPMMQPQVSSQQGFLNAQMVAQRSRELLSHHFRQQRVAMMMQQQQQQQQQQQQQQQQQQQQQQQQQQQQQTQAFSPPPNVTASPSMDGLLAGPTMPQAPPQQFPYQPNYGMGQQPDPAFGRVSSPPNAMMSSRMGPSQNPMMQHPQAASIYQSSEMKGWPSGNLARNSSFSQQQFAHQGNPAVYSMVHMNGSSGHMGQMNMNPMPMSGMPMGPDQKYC

[2] = test system: transactivating tegument protein VP16 (Human herpesvirus 1), Gal4-VP16 luciferase reporter; assay: repression of VP16-driven luciferase reporter – cell-based, luminescence, high throughput, counter-screen for SRC3 inhibitor project (AID 588794); details: mammalian cells, at 3.6 µM, stronger effect = higher value

## O=C(CCSc1ccc(Cl)cc1)N1CCN(c2ccc(O)cc2)CC1
[1]
  inhibition: 3.85%
[2]
  inhibition: 28%

## O=C1N(c2cccc(Cl)c2)C(c2ccc(Cl)cc2)N2CCCN12 (configuration not stated)
[1]
  inhibition: 3.22%
[2]
  inhibition: -0.24%

## CCOC(=O)c1c(C)sc2c1N(C(=O)CCl)c1cc(Cl)ccc1S2
[1]
  inhibition: -14.3%
[2]
  inhibition: 1.53%

## Cc1ccc(NC(=O)C2c3ccccc3-c3ccccc32)cc1
[1]
  inhibition: 9.64%
[2]
  inhibition: 6.56%

## COc1ccc2c(c1)-c1c(ssc1=S)C(C)(C)N2S(=O)(=O)c1ccc(C)cc1
[1]
  inhibition: 2.95%
[2]
  inhibition: 13.9%

## Cc1ccc(-c2cn(-c3ccc(OC(F)F)cc3)c3[n+]2CCCCC3)cc1
[1]
  inhibition: 3.74%
[2]
  inhibition: 23%

## O=[N+]([O-])c1cc(S(=O)(=O)NCCN2CCOCC2)ccc1Sc1nnnn1-c1ccccc1
[1]
  inhibition: 12.9%
[2]
  inhibition: -10.3%

## COc1ccc(OC)c(Nc2nc(N)nc(CCl)n2)c1
[1]
  inhibition: 15.4%
[2]
  inhibition: 4.74%

## O=C(N/N=C/c1cc(Cl)ccc1O)c1cccnc1
[1]
  inhibition: 15.7%
[2]
  inhibition: 41.4% (active)

## Clc1ccc2nnnc(-c3ccccc3)c2c1
[1]
  inhibition: 65.8% (active)
[2]
  inhibition: 68% (active)

## c1ccc2c(c1)Nc1ccncc1S2
[1]
  inhibition: 31.2%
[2]
  inhibition: 16.4%

## O=C(NCc1ccc(Cl)cc1)c1cccc(NC(=O)c2ccccc2)c1
[1]
  inhibition: -5.52%
[2]
  inhibition: 26.9%

## O=C1N=C(N2CCN(c3ccccc3)CC2)S/C1=C\c1cn[nH]c1-c1ccccc1
[1]
  inhibition: 8.51%
[2]
  inhibition: 2.8%

## Nc1[nH]nc2nc(-c3ccccc3)[nH]c(=O)c12
[1]
  inhibition: -11.1%
[2]
  inhibition: -4.28%

## Cc1nc2c(-c3ccc(F)cc3)cnn2c(N)c1-c1ccc(F)cc1
[1]
  inhibition: 12%
[2]
  inhibition: 9.51%

## O=C(COc1ccc(Cl)cc1)NCc1nnc(SCC(=O)NC2CCCCC2)o1
[1]
  inhibition: 3.51%
[2]
  inhibition: 3.49%
